Where “and” joins values, the source holds several entries; their conditions need not be identical. Equal entries are not always repeated. Hit rate of the full screen: of about 290,000 compounds, about 230 (0.079%) were called active. This excerpt belongs to a sample that is enriched for actives. Values without a mark were called inactive. No stated cut-off is given here; in the data, active means inhibition above about 40%; inactive means the rest.
Target: Cyclic GMP-AMP synthase (Homo sapiens) (UniProt Q8N884)
Sequence (Q8N884 whole entry, looked up): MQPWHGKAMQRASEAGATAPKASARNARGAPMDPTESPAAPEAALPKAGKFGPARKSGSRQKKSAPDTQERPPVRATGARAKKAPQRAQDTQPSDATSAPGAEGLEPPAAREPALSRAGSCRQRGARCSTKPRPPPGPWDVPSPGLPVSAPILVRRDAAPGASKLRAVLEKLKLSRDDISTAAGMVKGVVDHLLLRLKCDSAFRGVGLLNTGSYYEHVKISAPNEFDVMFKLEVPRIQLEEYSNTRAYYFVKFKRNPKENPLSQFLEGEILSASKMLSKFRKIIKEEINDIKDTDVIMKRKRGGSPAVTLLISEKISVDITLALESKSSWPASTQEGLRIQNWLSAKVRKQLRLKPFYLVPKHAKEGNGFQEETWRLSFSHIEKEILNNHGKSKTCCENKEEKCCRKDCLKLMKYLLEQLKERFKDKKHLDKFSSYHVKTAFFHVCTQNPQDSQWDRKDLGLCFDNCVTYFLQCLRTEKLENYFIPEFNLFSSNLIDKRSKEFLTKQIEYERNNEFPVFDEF
Assay: Biochemical Kinase-Glo luminescence primary assay, human cyclic GMP-AMP synthase inhibition (AID 1259398);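 further: 0% = vehicle reaction and 100% = reaction without DNA for no activity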
Settings: recombinant h-cGAS, ATP depletion, at 12.5 µM, stronger effect = higher value

Row | Structure (SMILES) | inhibition
1 | O=C(c1cc(-c2ccccc2F)on1)N1CCc2ccc(O)cc2C1 | -0.786%
2 | COc1ccc(-c2nnc(SCC(=O)N/N=C\c3ccccn3)n2-c2ccccc2)cc1OC | 1.79%
3 | CC(NC(=O)c1ccc(Br)cc1F)C(=O)N1CCOCC1 (configuration not stated) | -5.97%
4 | Cc1cc(C)n(CC2CCN(C(=O)C3CCN(S(C)(=O)=O)CC3)CC2)n1 | -9.09%
5 | N#CC(=C1NS(=O)(=O)c2ccccc21)c1nc2ccccc2n1Cc1ccccc1 | -6.01%
6 | Cn1c(SCC(=O)N2CCN(c3ccccc3)CC2)nnc1C(F)(F)F | -6.17%
7 | CS(=O)(=O)c1cccc2sc(Cl)nc12 | -7.81%
8 | O=C(NC(Cc1ccccc1)C(=O)Nc1nnc(-c2cccc(Cl)c2)s1)c1cccc(C(F)(F)F)c1 (configuration not stated) | -8.87%
9 | CC(C(=O)N1CCCCCC1)N1CCCC(C(=O)Nc2ccccc2)C1 (configuration not stated) | -13.6%
10 | COc1nc(C)cc(C)c1CNC(=O)C(=O)N1CCc2ccccc21 | 4.25%
11 | O=C(Nc1nnc(-c2ccc(Cl)cc2)s1)C1CCCN1S(=O)(=O)c1ccc(F)cc1 (configuration not stated) | -2.72%
12 | C=CCn1c(SCC(=O)c2cc(C)n(Cc3ccco3)c2C)nc2sc(C)c(C)c2c1=O | -4.88%
13 | COCCNC(=O)c1ccc(CSc2nnc(Cc3ccccc3)n2-c2ccc(OC)cc2)cc1 | 5.06%
14 | COCC(=O)Nc1ccccc1C(=O)N1CC(C)CC(C)C1 (configuration not stated) | -11.9%
15 | COc1cn(CC(=O)NCc2ccc3c(c2)OCO3)c(CSc2ncccn2)cc1=O | -5.34%
16 | CCC(CO)N(Cc1ccc(F)cc1)Cc1c(C)nn(C)c1Cl (configuration not stated) | -10.3%
17 | COCCCN(CC(=O)N(Cc1ccc2c(c1)OCO2)Cc1cccs1)C(=O)C1C[C@H]1c1ccccc1 (some centres not stated) | -8.64%
18 | N#Cc1cccc(COc2ccc(NC(=O)NCCO)cc2Cl)c1 | 0.266%
19 | CCc1ccc(C2C(C#N)C(=N)SC(=N)C2C#N)cc1 (configuration not stated) | -0.735%

Row | Structure (SMILES) | inhibition
20 | Cc1ccc(C)c(C(C)NC(=O)c2ccccc2-c2nn[nH]n2)c1 (configuration not stated) | -2.34%
21 | Cc1ncc(CN(C)CC2CCN(c3ccccc3)C2)[nH]1 (configuration not stated) | -4.21%
22 | N#CC1C(=N)SC(=N)C(C#N)C1c1cccc(O)c1 (configuration not stated) | 65.3% (active)
23 | Cc1ccc(CN(CCc2c[nH]c3ccccc23)C(=O)CN(C(=O)c2ccc([N+](=O)[O-])cc2)C(C)C)cc1 | -6.46%
24 | COc1cc(C(=O)n2nc(C)c(Sc3ccccc3[N+](=O)[O-])c2C)cc(OC)c1OC | -6.71%
25 | CCOC(=O)C1(C)CCCN1C(=O)c1cc(C)on1 (configuration not stated) | -5.23%
26 | C=CC(=O)Nc1ccc2ncnc(Nc3ccc(OCc4cccc(F)c4)c(Cl)c3)c2c1 | 43.2% (active)
27 | CCOC(=O)c1ccc(NC(=O)Cn2c(-c3nnc(C(C)C)o3)cc3ccccc32)cc1 | -1.71%
28 | O=c1c(O)c(Br)ccc2c(Br)c(O)c(O)c(O)c12 | 70.1% (active)
29 | O=[N+]([O-])c1cc(S(=O)(=O)C(F)(F)F)ccc1Oc1ccc2oc3c(c2c1)CCCC3 | 50.2% (active)
30 | CCc1[nH]n(-c2ccc(Cl)c(Cl)c2)c(=O)c1C1=C([n+]2cccc(C)c2)C(=O)N(CC(C)C)C1=O | -10.4%
31 | C=CCNCc1cnc(S(=O)(=O)Cc2ccc(F)cc2)n1C(C)C | -5.49%
32 | Cc1cc(NC(=O)Cc2cccs2)n(-c2nc(-c3cccs3)cs2)n1 | -2.04%
33 | CC(C)C(=O)N1CCC1(C)C(=O)Nc1ccccn1 (configuration not stated) | -6.44%
34 | O=C1c2cccc3cccc(c23)C(=O)N1CCCCCc1n[nH]c(=S)o1 | -2.3%
35 | CS(=O)(=O)N1CCCC(NCc2ccc(-c3ccc(C(F)(F)F)cc3)o2)C1 (configuration not stated) | -7.61%
36 | COc1ccc(CCN(Cc2ccc(C)s2)C(=O)CN(CC2CCCO2)S(=O)(=O)c2c(C)cc(C)cc2C)cc1OC (configuration not stated) | -7.86%
37 | Cc1ccc(S(=O)(=O)Oc2c(CO)cc(C)cc2CO)cc1 | -8.05%
38 | Cc1ccsc1C(=O)N1CCCC(CNC(=O)c2ccc(-c3ccccc3)cc2)C1 (configuration not stated) | -7.02% and -6.34%

Row | Structure (SMILES) | inhibition
39 | Cc1cc(-c2n[nH]c(=O)n2CCc2ccc(F)cc2)n(C)n1 | 2.4%
40 | C=CCN(Cc1ccccc1OC)C(=O)c1ccc(NC(C)=O)cc1 | 0.115%
41 | CC(=O)Nc1ccccc1N1C(=O)c2ccc(-c3nc4ccccc4c(=O)o3)cc2C1=O | 0.929%
42 | CS(=O)(=O)c1ccc(Oc2ccc3sc(=O)oc3c2)c([N+](=O)[O-])c1 | -8.14%
43 | CN(Cc1nc2ccccc2n1C)C(=O)[C@H]1CCCO1 | -5.26%
44 | COc1ccc2cnn(-c3cccc(Cl)c3)c(=O)c2c1OC | -0.243%
45 | CCc1c(C(=O)N2CCCC2)c(CC(C)C)nn1-c1ccc(Cl)cc1 | -4.87%
46 | COc1ccccc1OC1CCN(C(=O)CCC2(Cc3ccccc3)CCC(=O)N2)CC1 (configuration not stated) | -5.11%
47 | Cn1c(CC2CCNCC2)nnc1SCc1noc(C2CCCO2)n1 (configuration not stated) | -3.73%
48 | O=S1(=O)N=C(Nc2ccccc2Cl)c2ccccc21 | -4.92%
49 | Cc1ccnc2nc(C(=O)N3CCCC3CN3CCCC3)nn12 (configuration not stated) | -10.3%
50 | CCCCS(=O)(=O)N1CCCN(c2nc(CCC)nc3onc(-c4cccc(C(F)(F)F)c4)c23)CC1 | -3.14%
51 | Cc1noc(C)c1CN1CCN2C=C(C(=O)NC3CCc4ccccc43)OC2=NC1=O (configuration not stated) | -7.38%
52 | CCOc1cccc(-c2ccc(Nc3ccc(OC)cc3C)nc2)c1 | -0.0439%
53 | Cc1ccc(OC(C)C(=O)N(C)C2CCS(=O)(=O)C2)c(Br)c1 (configuration not stated) | -12.8% and -9.58%
54 | Cc1ccccc1N(CCCN1C(=O)c2cccc3cccc(c23)C1=O)C(=O)c1ccc([N+](=O)[O-])cc1 | -1.77%
55 | O=C(c1cc(Cn2ccc3ccccc32)[nH]n1)N1CCCC1c1nccs1 (configuration not stated) | -1.07%
56 | N#CCCN(CCC#N)Cn1c(=O)oc2cc(Br)ccc21 | -6.19%
57 | COc1cccc(CN2CCCN(c3nc(Cc4ccccc4)nc4c3c(C)nn4-c3ccc(F)cc3)CC2)c1 | -3.74%

— PubChem BioAssay AID1259398 (Fisher Drug Discovery Resource Center, 2018)
